Experimental data reported in the supplement of paper PMC10849652.
The full data set covers some 7,900 targets. This sample favours those with a hit. About 0.6% of all pairs of compound and target were hits.

Compound: c1cn2cc(-c3ccc4cn[nH]c4c3)nc(Nc3ccc(N4CCOCC4)cc3)c2n1 [entospletinib]
Assay: log2 fold change, soluble protein after heating vs DMSO (PISA); higher = thermal stabilisation; K562 cells, 10 uM, 30 min; active = over 0.2 and 3.5 SD of the protein, either way, in both replicates (recomputed)
Outline: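 Values are thermal stability changes relative to control samples and are taken from duplicates. They are stated as log2 fold changes. Before quantification by TMTpro 16plex LC-MS/MS with equalised channel sums, K562 cells at 2×10^6 cells/mL were treated with 10 μM compound for 30 min, heated in aliquots for 3 min across 48°C-58°C, pooled, extracted in PBS with 0.5% NP-40 at 4°C, and centrifuged at 21,000xg for 90 min to give the soluble supernatant.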

Sequence of UniProt Q96RE7 (Q96RE7 whole entry, looked up): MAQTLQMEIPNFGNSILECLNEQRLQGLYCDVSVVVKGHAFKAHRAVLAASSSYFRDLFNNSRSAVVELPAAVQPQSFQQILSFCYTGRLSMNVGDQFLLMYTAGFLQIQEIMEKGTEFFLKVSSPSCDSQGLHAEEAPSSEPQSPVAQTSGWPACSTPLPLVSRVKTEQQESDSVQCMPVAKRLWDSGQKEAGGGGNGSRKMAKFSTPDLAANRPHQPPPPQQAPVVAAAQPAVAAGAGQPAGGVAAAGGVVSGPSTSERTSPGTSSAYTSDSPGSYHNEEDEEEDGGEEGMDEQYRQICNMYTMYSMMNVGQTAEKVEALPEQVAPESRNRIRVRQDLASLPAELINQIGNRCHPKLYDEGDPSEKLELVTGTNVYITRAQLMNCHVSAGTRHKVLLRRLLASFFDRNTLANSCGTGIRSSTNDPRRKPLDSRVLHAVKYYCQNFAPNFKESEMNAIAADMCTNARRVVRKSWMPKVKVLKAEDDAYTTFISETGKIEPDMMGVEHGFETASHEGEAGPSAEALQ
Sequence of UniProt Q6N063 (Q6N063 whole entry, looked up): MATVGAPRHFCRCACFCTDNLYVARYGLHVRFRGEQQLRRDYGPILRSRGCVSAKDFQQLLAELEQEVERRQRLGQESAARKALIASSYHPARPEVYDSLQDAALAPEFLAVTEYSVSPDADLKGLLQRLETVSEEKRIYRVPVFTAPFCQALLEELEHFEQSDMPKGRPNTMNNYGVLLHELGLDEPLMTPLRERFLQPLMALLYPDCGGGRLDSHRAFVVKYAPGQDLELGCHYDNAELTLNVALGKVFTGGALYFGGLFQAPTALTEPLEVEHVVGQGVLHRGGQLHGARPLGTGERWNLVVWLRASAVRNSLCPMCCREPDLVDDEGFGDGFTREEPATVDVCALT
Sequence of UniProt Q68DK7 (Q68DK7 whole entry, looked up): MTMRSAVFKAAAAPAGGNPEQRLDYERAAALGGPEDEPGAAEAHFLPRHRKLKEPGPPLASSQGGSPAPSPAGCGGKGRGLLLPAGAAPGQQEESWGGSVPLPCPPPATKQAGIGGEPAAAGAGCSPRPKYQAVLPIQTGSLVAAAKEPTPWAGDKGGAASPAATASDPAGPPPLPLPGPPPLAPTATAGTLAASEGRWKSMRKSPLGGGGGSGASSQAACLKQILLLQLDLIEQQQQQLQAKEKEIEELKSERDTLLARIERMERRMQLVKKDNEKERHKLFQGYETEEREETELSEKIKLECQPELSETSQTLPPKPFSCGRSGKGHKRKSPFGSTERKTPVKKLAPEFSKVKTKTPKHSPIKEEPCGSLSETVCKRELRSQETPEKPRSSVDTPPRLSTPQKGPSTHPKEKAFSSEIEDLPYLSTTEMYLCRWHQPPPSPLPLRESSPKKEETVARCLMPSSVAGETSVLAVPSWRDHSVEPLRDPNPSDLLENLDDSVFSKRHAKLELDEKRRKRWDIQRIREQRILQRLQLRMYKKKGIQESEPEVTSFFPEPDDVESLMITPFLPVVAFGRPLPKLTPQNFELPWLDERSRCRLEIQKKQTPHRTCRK
Sequence of UniProt Q9BV86 (Q9BV86 whole entry, looked up): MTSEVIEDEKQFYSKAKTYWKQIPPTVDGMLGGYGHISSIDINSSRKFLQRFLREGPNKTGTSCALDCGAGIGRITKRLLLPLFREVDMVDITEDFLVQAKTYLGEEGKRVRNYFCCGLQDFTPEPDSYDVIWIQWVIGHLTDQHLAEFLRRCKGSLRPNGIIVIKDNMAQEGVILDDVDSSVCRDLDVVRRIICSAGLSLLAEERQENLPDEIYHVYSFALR
Sequence of UniProt Q00013 (Q00013 whole entry, looked up): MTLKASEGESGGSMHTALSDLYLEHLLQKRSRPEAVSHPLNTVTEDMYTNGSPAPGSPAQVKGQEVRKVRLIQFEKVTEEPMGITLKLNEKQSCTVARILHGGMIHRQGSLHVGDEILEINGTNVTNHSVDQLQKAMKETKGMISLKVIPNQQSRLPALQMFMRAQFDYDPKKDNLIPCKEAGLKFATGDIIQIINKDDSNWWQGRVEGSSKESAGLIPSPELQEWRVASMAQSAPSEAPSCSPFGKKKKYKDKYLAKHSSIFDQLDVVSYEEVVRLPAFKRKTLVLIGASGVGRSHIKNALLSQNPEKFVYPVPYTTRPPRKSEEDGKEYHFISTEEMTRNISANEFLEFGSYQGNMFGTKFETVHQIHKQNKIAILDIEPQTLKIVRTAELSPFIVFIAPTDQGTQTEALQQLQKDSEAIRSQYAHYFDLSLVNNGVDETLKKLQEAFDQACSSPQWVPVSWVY
Sequence of UniProt Q9BVC4 (Q9BVC4 whole entry, looked up): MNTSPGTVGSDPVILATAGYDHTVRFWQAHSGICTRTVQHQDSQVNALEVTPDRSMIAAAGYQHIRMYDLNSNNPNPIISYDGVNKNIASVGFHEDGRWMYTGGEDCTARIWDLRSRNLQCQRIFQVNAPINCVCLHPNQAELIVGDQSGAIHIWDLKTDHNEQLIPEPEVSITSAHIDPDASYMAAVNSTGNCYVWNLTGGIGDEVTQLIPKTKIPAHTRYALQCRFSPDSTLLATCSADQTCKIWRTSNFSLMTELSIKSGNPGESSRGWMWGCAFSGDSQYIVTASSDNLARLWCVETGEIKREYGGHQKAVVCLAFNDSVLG
Sequence of UniProt O43847 (O43847 whole entry, looked up): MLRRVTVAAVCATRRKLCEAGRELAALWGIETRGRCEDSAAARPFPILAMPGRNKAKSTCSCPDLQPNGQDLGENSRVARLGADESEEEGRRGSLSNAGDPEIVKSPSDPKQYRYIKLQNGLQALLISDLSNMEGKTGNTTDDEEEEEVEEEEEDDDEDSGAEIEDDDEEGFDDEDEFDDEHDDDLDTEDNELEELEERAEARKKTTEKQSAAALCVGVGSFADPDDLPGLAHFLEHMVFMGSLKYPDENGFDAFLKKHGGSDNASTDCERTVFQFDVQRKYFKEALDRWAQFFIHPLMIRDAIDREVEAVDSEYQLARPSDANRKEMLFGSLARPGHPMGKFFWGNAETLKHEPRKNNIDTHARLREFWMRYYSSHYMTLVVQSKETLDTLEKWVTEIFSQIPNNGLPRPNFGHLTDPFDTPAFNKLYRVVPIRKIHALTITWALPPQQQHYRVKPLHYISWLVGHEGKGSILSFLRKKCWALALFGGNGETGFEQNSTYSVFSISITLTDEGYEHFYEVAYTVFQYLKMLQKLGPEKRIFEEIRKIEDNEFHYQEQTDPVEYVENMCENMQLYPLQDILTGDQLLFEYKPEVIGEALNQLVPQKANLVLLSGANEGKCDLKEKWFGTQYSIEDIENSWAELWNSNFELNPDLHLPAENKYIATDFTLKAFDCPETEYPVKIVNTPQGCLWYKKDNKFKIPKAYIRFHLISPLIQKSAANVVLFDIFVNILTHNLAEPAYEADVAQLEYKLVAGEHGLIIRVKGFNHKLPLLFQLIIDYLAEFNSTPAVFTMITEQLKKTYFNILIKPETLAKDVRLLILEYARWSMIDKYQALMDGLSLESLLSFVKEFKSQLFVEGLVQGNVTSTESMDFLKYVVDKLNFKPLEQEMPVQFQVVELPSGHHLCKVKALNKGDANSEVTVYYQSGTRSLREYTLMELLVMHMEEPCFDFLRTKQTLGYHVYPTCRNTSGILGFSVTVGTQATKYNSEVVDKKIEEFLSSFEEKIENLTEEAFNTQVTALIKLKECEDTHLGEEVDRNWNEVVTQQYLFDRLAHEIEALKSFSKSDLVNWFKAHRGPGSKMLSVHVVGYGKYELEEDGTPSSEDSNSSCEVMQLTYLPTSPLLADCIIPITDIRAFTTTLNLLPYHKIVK
Sequence of UniProt Q9H000 (Q9H000 whole entry, looked up): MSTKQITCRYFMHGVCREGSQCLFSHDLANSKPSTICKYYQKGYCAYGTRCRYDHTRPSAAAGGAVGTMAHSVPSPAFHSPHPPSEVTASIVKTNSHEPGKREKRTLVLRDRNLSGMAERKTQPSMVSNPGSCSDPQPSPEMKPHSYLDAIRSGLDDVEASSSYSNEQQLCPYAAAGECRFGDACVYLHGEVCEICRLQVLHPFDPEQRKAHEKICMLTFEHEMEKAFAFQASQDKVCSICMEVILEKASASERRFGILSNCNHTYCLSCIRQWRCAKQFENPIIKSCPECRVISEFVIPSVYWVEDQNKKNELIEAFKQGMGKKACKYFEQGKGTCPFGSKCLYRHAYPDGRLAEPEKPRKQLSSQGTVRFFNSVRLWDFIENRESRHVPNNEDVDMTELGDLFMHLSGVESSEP
Sequence of UniProt Q9Y605 (Q9Y605 whole entry, looked up): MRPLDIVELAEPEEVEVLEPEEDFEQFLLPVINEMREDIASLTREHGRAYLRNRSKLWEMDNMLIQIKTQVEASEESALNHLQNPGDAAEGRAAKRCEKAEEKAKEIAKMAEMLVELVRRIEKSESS
Sequence of UniProt P25208 (P25208 whole entry, looked up): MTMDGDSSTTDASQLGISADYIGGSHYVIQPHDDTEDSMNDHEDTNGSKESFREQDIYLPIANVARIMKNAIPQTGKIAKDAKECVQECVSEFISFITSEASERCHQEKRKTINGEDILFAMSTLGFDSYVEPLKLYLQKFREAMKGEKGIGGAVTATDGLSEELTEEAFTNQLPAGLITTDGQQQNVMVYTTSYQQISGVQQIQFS
Sequence of UniProt P49914 (P49914 whole entry, looked up): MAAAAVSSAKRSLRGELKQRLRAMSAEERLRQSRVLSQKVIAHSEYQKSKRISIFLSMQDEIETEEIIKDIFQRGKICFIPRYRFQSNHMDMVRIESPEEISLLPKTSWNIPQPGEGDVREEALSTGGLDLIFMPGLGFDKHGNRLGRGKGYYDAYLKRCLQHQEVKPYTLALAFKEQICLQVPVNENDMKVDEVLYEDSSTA
Sequence of UniProt P53370 (P53370 whole entry, looked up): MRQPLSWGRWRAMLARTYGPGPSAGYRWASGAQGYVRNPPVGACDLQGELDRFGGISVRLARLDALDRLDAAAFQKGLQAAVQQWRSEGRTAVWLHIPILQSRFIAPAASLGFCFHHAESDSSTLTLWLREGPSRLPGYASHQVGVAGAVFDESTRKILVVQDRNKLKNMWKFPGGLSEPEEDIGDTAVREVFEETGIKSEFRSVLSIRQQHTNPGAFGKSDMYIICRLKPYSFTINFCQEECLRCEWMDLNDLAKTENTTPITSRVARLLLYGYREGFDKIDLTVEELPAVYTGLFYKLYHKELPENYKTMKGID

Q: How did the log2 fold change turn out when MTHFD1 (UniProt P11586) was run?
A: Its log2 fold change is 0.055 (inactive).

Q: MRPS22 (UniProt P82650) was tested. Which log2 fold change did it give?
A: The log2 fold change was 0.057 (inactive).

Q: For NDUFA9 (UniProt Q16795), which log2 fold change is on record?
A: Its log2 fold change is -0.011 (inactive).

Q: NFYB (UniProt P25208) was tested. Which log2 fold change did it give?
A: Its log2 fold change is 0.04 (inactive).

Q: How did the log2 fold change turn out when NAA11 (UniProt Q9BSU3) was run?
A: Its log2 fold change is -0.041 (inactive).

Q: MRPS6 (UniProt P82932) was tested. Which log2 fold change did it give?
A: The log2 fold change was 0.046 (inactive).

Q: NOP58 (UniProt Q9Y2X3) was tested. Which log2 fold change did it give?
A: The log2 fold change was 0.085 (inactive).

Q: How did the log2 fold change turn out when NEDD4 isoform 4 (UniProt P46934) was run?
A: The log2 fold change was -0.007 (inactive).

Q: How did the log2 fold change turn out when MRFAP1 (UniProt Q9Y605) was run?
A: Its log2 fold change is 0.005 (inactive).

Q: How did the log2 fold change turn out when MRPS33 (UniProt Q9Y291) was run?
A: The log2 fold change was 0.086 (inactive).

Q: MSL1 (UniProt Q68DK7) was tested. Which log2 fold change did it give?
A: Its log2 fold change is -0.078 (inactive).

Q: How did the log2 fold change turn out when NRDC isoform 2 (UniProt O43847) was run?
A: The log2 fold change was -0.005 (inactive).

Q: How did the log2 fold change turn out when MRPL50 (UniProt Q8N5N7) was run?
A: The log2 fold change was -0.005 (inactive).

Q: With NUDT6 (UniProt P53370) as the target, how does the log2 fold change read?
A: Its log2 fold change is 0.127 (inactive).

Q: Which log2 fold change does the source give for NAGPA (UniProt Q9UK23) here?
A: Its log2 fold change is -0.109 (inactive).

Q: With MON1B (UniProt Q7L1V2) as the target, how does the log2 fold change read?
A: Its log2 fold change is 0.017 (inactive).

Q: For NACC1 (UniProt Q96RE7), which log2 fold change is on record?
A: The log2 fold change was -0.019 (inactive).

Q: For NKAP (UniProt Q8N5F7), which log2 fold change is on record?
A: The log2 fold change was -0.144 (inactive).

Q: With OXA1L (UniProt Q15070) as the target, how does the log2 fold change read?
A: The log2 fold change was -0.014 (inactive).

Q: Which log2 fold change does the source give for NTMT1 (UniProt Q9BV86) here?
A: The log2 fold change was 0.118 (inactive).

Q: Which log2 fold change does the source give for MLST8 (UniProt Q9BVC4) here?
A: The log2 fold change was -0.06 (inactive).

Q: OGFOD2 (UniProt Q6N063) was tested. Which log2 fold change did it give?
A: The log2 fold change was -0.003 (inactive).

Q: Which log2 fold change does the source give for MPP1 (UniProt Q00013) here?
A: Its log2 fold change is 0.056 (inactive).

Q: NCAPH (UniProt Q15003) was tested. Which log2 fold change did it give?
A: The log2 fold change was 0.012 (inactive).

Q: With MINK1 (UniProt Q8N4C8) as the target, how does the log2 fold change read?
A: Its log2 fold change is -0.026 (inactive).

Q: Which log2 fold change does the source give for MTHFS (UniProt P49914) here?
A: Its log2 fold change is 0.127 (inactive).

Q: MMADHC (UniProt Q9H3L0) was tested. Which log2 fold change did it give?
A: Its log2 fold change is 0.158 (inactive).

Q: With NFATC2 (UniProt Q13469) as the target, how does the log2 fold change read?
A: Its log2 fold change is -0.012 (inactive).

Q: With OXR1 isoform 2 (UniProt Q8N573) as the target, how does the log2 fold change read?
A: Its log2 fold change is 0.004 (inactive).

Q: NCL (UniProt P19338) was tested. Which log2 fold change did it give?
A: Its log2 fold change is 0.102 (inactive).

Q: For NUDT1 (UniProt P36639), which log2 fold change is on record?
A: The log2 fold change was 0.018 (inactive).

Q: Which log2 fold change does the source give for MKRN2 (UniProt Q9H000) here?
A: The log2 fold change was -0.038 (inactive).

Q: MND1 (UniProt Q9BWT6) was tested. Which log2 fold change did it give?
A: The log2 fold change was 0.047 (inactive).

Q: With NEK3 (UniProt P51956) as the target, how does the log2 fold change read?
A: Its log2 fold change is -0.002 (inactive).
